Source: PubChem BioAssay
Activity calls are given as the source filed them.

Assay: PSAC antagonists in infected red cells, primary screen, cell-based, P. falciparum Indochina, OD700, 18 h (AID 1157)
Conditions: P. falciparum Indochina infected erythrocytes, osmotic lysis OD700, 18 h; higher = more signal, called active from +8 up or from −8 down

z-score, inactive:
COC(=O)c1c2oc(c1C(=O)OC)C(=O)N[C@H](Cc1ccccc1)Cn1nncc1C1(CCCCC1)NC(=O)N[C@H](CO)CC2 0.628
CCOC1=C2C(c3ccc(C)cc3)N(S(=O)(=O)c3ccc(C)cc3)CC2n2c(=O)n(-c3ccccc3)c(=O)n2C1 (stereo not given) 0.807
C[C@H]1C2[C@H](Cc3ccccc3)NC(=O)[C@]23C(=O)N[C@H](Cc2ccccc2)C(=O)N[C@H](Cc2ccccc2)C(=O)NC/C=C/CCC/C=C/C3[C@@H]2O[C@]12C (stereo not given in full) 0.794
Cc1ccc(S[C@]2(C(=O)NCCCN(C)C)CC(=O)N(C(C)C)[C@@H]2c2ccc(CO)cc2I)cc1 0.277
O=C1O[C@@H](c2ccccc2)[C@@H](c2ccccc2)N2[C@@H](c3ccc(O)cc3)[C@]3(C(=O)Nc4ccccc43)[C@@H](C(=O)N3CCCCCCC3)[C@H]12 0.516
COc1ccc(C#Cc2ccc3c(c2)[C@]2(C(=O)N3)[C@H](C(=O)N3CCN(c4ncccn4)CC3)[C@H]3C(=O)O[C@H](c4ccccc4)[C@H](c4ccccc4)N3[C@@H]2c2ccc(O)cc2)cc1 0.686
COCCCNC(=O)[C@@]1(C)c2ccccc2C(=O)N(Cc2ccccc2)[C@H]1c1ccc(CO)cc1 -0.487
C=CCC(OC(C)=O)[C@@H]1[C@@H](N(Cc2cc3ccccc3o2)C(=O)c2cccc3ccccc23)c2cc(OCCCO)ccc2N1C(=O)Cc1ccc(OC)cc1 (stereo not given in full) 0.629
CC1CC/C=C\[C@H]2OC34C=CCN(c5ccc6ccccc6c5)C(=O)[C@H]3N(CCCCCO)C(=O)[C@@H]4C2C(=O)O1 (stereo not given in full) 0.0382
CN(C)CCCC[C@@H]1NC(=O)[C@@H]2C[C@H](C(=O)NCCCCCN)[C@H](c3ccc(O)cc3)N2C1=O -0.0676
CC(=O)n1cc(C(O)C2C=CC3C(=O)N(c4ccccc4)C(=O)C3N2Nc2ccc(C#N)cc2)c2ccccc21 (stereo not given) 1.37
COc1cc(NN2C(C(O)c3ccccc3)C=CC3C(=O)N(c4ccccc4)C(=O)C32)cc(OC)c1OC (stereo not given) -0.325
C/C=C/[C@H](CCn1cc([C@H](O)c2ccccc2)nn1)[Si](C)(C)c1ccc(OC)cc1 0.13
C=C(C(=O)CC[C@@H](OC(=O)c1cccnc1)c1ccc(CO)o1)C(C)C 0.209
C=CCC(OC(C)=O)[C@@H]1[C@@H](N(Cc2cc3ccccc3o2)C(=O)c2cccc3ccccc23)c2cc(OCCCO)ccc2N1C(=O)Cc1ccc2ccccc2c1 (stereo not given in full) 0.332
Cc1ccccc1/C=C/C=O 0.231
[N-]=[N+]=NCc1ccccc1C[C@]1(C(=O)NCc2ccccc2)COC(c2ccc(OCCCO)cc2)=N1 2.78
COCCOC(=O)N1C(=O)[C@@]2(c3cc(C#CC4=CCCCC4)ccc31)[C@H](C(=O)N1CCN(c3ncccn3)CC1)[C@H]1C(=O)O[C@H](c3ccccc3)[C@H](c3ccccc3)N1[C@@H]2c1ccc(OCCO)cc1 0.657
COC(=O)C(CC#Cc1ccc2c(c1)[C@]1(C(=O)N2)[C@H](C(=O)N2CCCCCCC2)[C@H]2C(=O)O[C@H](c3ccccc3)[C@H](c3ccccc3)N2[C@@H]1c1ccccc1OCCO)C(=O)OC 0.417
NC(=O)[C@]1(Cc2ccccc2)N=C(c2ccc(OCCCO)cc2)O[C@@H]1c1ccccc1 2.19
CCCCN1CC=CC23O[C@@H]4C=CCCOC(=O)C4[C@H]2C(=O)N(CCCO)[C@@H]3C1=O (stereo not given in full) -1.34
C=CC[C@@]1(C(=O)OC)N=C(c2ccc(OCCCO)cc2)O[C@@H]1c1ccccc1CN=[N+]=[N-] 3.48
C=CC[C@@]1(C(N)=O)N=C(c2ccc(OCCCO)cc2)O[C@@H]1c1ccccc1N=[N+]=[N-] 3.37
Cc1ccc(N2C(=O)c3ccccc3[C@@H](C(=O)NCC(C)C)[C@@H]2c2ccc(CO)cc2)nc1 0.231
CN1C(=O)C2C=CC(C(O)c3ccc(Br)cc3)N(Nc3ccccc3)C2C1=O (stereo not given) 0.826
CCCC[C@@H]1C[C@H]1[C@@H](NC(=O)c1ccccc1)c1ccccc1 0.888
CN(C)CCCCCCNC(=O)[C@@H]1C[C@@H]2C(=O)NCC(=O)N2[C@@H]1c1cccc(OCCO)c1 0.253
COC(=O)c1c(CC[C@@H](CO)NC(=O)Nc2ncn[nH]2)oc(C(=O)Cc2ccccc2)c1C(=O)OC 0.0651
COC(=O)[C@@]1(Cc2ccc(F)cc2)[C@H]2c3cc(C(=O)N4CCCC4)n(CCc4ccc(OC)c(Br)c4)c3C[C@H]2CN1C(=O)c1ccccc1 1.33
[N-]=[N+]=NCc1ccccc1[C@@H]1OC(c2ccc(OCCCO)cc2)=N[C@]1(Cc1ccccc1N=[N+]=[N-])C(N)=O 0.54
C#C[C@H](O[Si](C#CCCCCCC)(C(C)C)C(C)C)c1ccccc1 0.433
CC(=O)NCCCC[C@@H]1NC(=O)[C@@H]2C[C@H](C(=O)NCc3ccc(F)cc3)[C@H](c3ccc(O)cc3)N2C1=O 0.277
CC(C)C[C@@H]1NC(=O)[C@@H]2C[C@H](C(=O)NCCCCN(C)C)[C@H](c3ccc(O)cc3)N2C1=O -0.189
COCCOC(=O)N1C(=O)[C@@]2(c3cc(C#Cc4ccc(OC)cc4)ccc31)[C@H](c1ccc(O)cc1)N1[C@H](c3ccccc3)[C@H](c3ccccc3)OC(=O)[C@H]1[C@@H]2C(=O)N1CCN(c2ncccn2)CC1 0.59
CCOC(=O)C1=CC[C@@H](c2cccc(Cl)c2)N(S(=O)(=O)c2ccc(C)cc2)[C@H]1c1ccc(C#N)cc1 0.729
